Reference: PubChem BioAssay (NCI)
About 83,000 compounds went through this panel and 20% of them were active in at least one assay; those are over-represented in the sample as a whole.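 Values shown are percent growth following 48 h exposure of cells in 96-well plates to a single concentration of compound; below 10 was considered active.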 The source made the active and inactive calls.

How the values were obtained:
Test in all cases: NCI-60 one-dose screen, 48 h (100 = growth as untreated, 0 = no growth, -100 = all killed)
Settings in all cases: 10 µM unless noted
DU-145 prostate = tested on: DU-145 prostate
K-562 leukemia = tested on: K-562 leukemia
MALME-3M melanoma = tested on: MALME-3M melanoma
MDA-MB-231 breast = tested on: MDA-MB-231 breast
RXF 393 renal = tested on: RXF 393 renal
SF-268 CNS = tested on: SF-268 CNS
SF-295 CNS = tested on: SF-295 CNS
SF-539 CNS = tested on: SF-539 CNS
UACC-257 melanoma = tested on: UACC-257 melanoma
M14 melanoma = tested on: M14 melanoma
HCT-15 colon = tested on: HCT-15 colon
HT29 colon = tested on: HT29 colon
SNB-75 CNS = tested on: SNB-75 CNS
SNB-19 CNS = tested on: SNB-19 CNS
U251 CNS = tested on: U251 CNS
PC-3 prostate = tested on: PC-3 prostate
SK-MEL-5 melanoma = tested on: SK-MEL-5 melanoma
UACC-62 melanoma = tested on: UACC-62 melanoma
LOX IMVI melanoma = tested on: LOX IMVI melanoma
SK-MEL-28 melanoma = tested on: SK-MEL-28 melanoma

Measured: growth

Cc1nc2sc(C(=O)Nc3ccccc3Cl)c(N)c2cc1C(C)O (stereo not given)
inactive: DU-145 prostate 96.6% | K-562 leukemia 22.5% | MALME-3M melanoma 88.6% | MDA-MB-231 breast 80.9% | RXF 393 renal 92.8% | SF-268 CNS 86.7% | SF-295 CNS 84.3% | SF-539 CNS 85.1% | UACC-257 melanoma 86.5% | M14 melanoma 58.9% | HCT-15 colon 61.4% | HT29 colon 34.3% | SNB-75 CNS 72.8% | SNB-19 CNS 83.2% | U251 CNS 66.5% | PC-3 prostate 83.5% | SK-MEL-5 melanoma 80.7% | UACC-62 melanoma 68.2% | LOX IMVI melanoma 74.5% | SK-MEL-28 melanoma 84.7%

Nn1c(SCC(=O)Nc2ccc(Cl)cc2)nnc1-c1cc(F)c(Cl)cc1Cl
inactive: DU-145 prostate 108% | K-562 leukemia 77.4% | MALME-3M melanoma 92.6% | MDA-MB-231 breast 81.8% | RXF 393 renal 117% | SF-268 CNS 97.4% | SF-295 CNS 87.9% | SF-539 CNS 92.9% | UACC-257 melanoma 98.2% | M14 melanoma 96.9% | HCT-15 colon 79.3% | HT29 colon 95% | SNB-75 CNS 81.2% | SNB-19 CNS 98% | U251 CNS 94.4% | PC-3 prostate 85.7% | SK-MEL-5 melanoma 86.6% | UACC-62 melanoma 65.8% | LOX IMVI melanoma 86% | SK-MEL-28 melanoma 98.1%

C[C@H](Oc1cc(-c2cnn(C3CCNCC3)c2)cnc1N)c1c(Cl)ccc(F)c1Cl
inactive: DU-145 prostate 77.8% | MDA-MB-231 breast 52.2% | RXF 393 renal 31.6% | SF-268 CNS 59% | SF-295 CNS 49.7% | SF-539 CNS 68.3% | HCT-15 colon 43.2% | HT29 colon 12.4% | SNB-75 CNS 76.3% | SNB-19 CNS 65.6% | U251 CNS 37.6% | PC-3 prostate 45.9% | SK-MEL-5 melanoma 59% | UACC-62 melanoma 60.2%
active: K-562 leukemia 5.27% | MALME-3M melanoma -38% | UACC-257 melanoma -45% | M14 melanoma -51.9% | LOX IMVI melanoma 8.87% | SK-MEL-28 melanoma -46.5%

COc1cc(/C=C/C(=O)c2cccs2)ccc1OCc1ccc(Cl)nc1
inactive: DU-145 prostate 47.7% | K-562 leukemia 41.3% | MALME-3M melanoma 81.9% | MDA-MB-231 breast 82.8% | RXF 393 renal 94.9% | SF-268 CNS 85.1% | SF-295 CNS 105% | SF-539 CNS 91% | UACC-257 melanoma 91.3% | M14 melanoma 82% | HCT-15 colon 62.5% | HT29 colon 97.3% | SNB-75 CNS 119% | SNB-19 CNS 66.6% | U251 CNS 35.3% | PC-3 prostate 69% | SK-MEL-5 melanoma 87.2% | UACC-62 melanoma 71.3% | LOX IMVI melanoma 27.2% | SK-MEL-28 melanoma 92%

COc1ccc2nc(-c3ccc(Cl)cc3)cc(C(=O)N3N=C(c4ccc(N)cc4)CC3c3ccccc3)c2c1 (stereo not given)
inactive: DU-145 prostate 55% | K-562 leukemia 17.5% | MALME-3M melanoma 62.5% | MDA-MB-231 breast 83.8% | RXF 393 renal 35.3% | SF-268 CNS 48.3% | SF-295 CNS 24.2% | SF-539 CNS 43.4% | UACC-257 melanoma 67.1% | M14 melanoma 38.9% | HCT-15 colon 26.7% | HT29 colon 19.6% | SNB-75 CNS 44.3% | SNB-19 CNS 49.6% | U251 CNS 50.7% | PC-3 prostate 35.9% | SK-MEL-5 melanoma 39.4% | UACC-62 melanoma 37% | LOX IMVI melanoma 40.4% | SK-MEL-28 melanoma 61.7%

COc1ccc(C(C)c2cc(OC)c(OC)c(OC)c2)cc1 (stereo not given)
active: DU-145 prostate 9.97% | K-562 leukemia 7.1% | SF-539 CNS -7.56% | M14 melanoma 7.54% | HT29 colon 4.2% | SK-MEL-5 melanoma -31.5%
inactive: MALME-3M melanoma 67.5% | MDA-MB-231 breast 30.5% | RXF 393 renal 24.7% | SF-268 CNS 37.5% | SF-295 CNS 15.6% | UACC-257 melanoma 53% | HCT-15 colon 18% | SNB-75 CNS 38.2% | SNB-19 CNS 34.1% | U251 CNS 18% | PC-3 prostate 24.5% | UACC-62 melanoma 28.1% | LOX IMVI melanoma 26.1% | SK-MEL-28 melanoma 61.1%

COc1ccc(C(=S)c2cc(OC)c(OC)c(OC)c2)cc1OC(=O)CCl
active: DU-145 prostate 9.36% | SF-539 CNS 9.83% | U251 CNS 4.79% | SK-MEL-5 melanoma -29.7%
inactive: K-562 leukemia 10.2% | MALME-3M melanoma 74.2% | MDA-MB-231 breast 32.9% | RXF 393 renal 44.7% | SF-268 CNS 39.3% | SF-295 CNS 14.7% | UACC-257 melanoma 56.7% | M14 melanoma 12.6% | HCT-15 colon 14.3% | HT29 colon 24% | SNB-75 CNS 53.8% | SNB-19 CNS 31.4% | PC-3 prostate 14.1% | UACC-62 melanoma 47.9% | LOX IMVI melanoma 19.6% | SK-MEL-28 melanoma 67.8%

CC(C)(C)c1ccc2oc(=O)n(SC(Cl)(Cl)Cl)c2c1
inactive: DU-145 prostate 111% | K-562 leukemia 82.4% | MALME-3M melanoma 109% | MDA-MB-231 breast 104% | RXF 393 renal 110% | SF-268 CNS 98.2% | SF-295 CNS 97.1% | SF-539 CNS 97.2% | UACC-257 melanoma 111% | M14 melanoma 94.4% | HCT-15 colon 99.1% | HT29 colon 90.4% | SNB-75 CNS 98.1% | SNB-19 CNS 112% | U251 CNS 104% | PC-3 prostate 99.3% | SK-MEL-5 melanoma 107% | UACC-62 melanoma 109% | LOX IMVI melanoma 93.4% | SK-MEL-28 melanoma 112%

C=CCn1c(CN2CCN(c3cc4c(cc3F)c(=O)c(C(=O)O)cn4C3CC3)CC2)n[nH]c1=S
inactive: DU-145 prostate 103% | K-562 leukemia 89.6% | MALME-3M melanoma 85.4% | MDA-MB-231 breast 116% | RXF 393 renal 115% | SF-268 CNS 97.5% | SF-295 CNS 101% | SF-539 CNS 98.8% | UACC-257 melanoma 105% | M14 melanoma 107% | HCT-15 colon 103% | HT29 colon 90.5% | SNB-75 CNS 99.8% | SNB-19 CNS 107% | U251 CNS 103% | PC-3 prostate 101% | SK-MEL-5 melanoma 106% | UACC-62 melanoma 99.9% | LOX IMVI melanoma 81.8% | SK-MEL-28 melanoma 97.2%

Cc1cnc(SCc2ccc(Cl)cc2)[nH]c1=S
inactive: DU-145 prostate 100% | K-562 leukemia 92.9% | MALME-3M melanoma 95.8% | MDA-MB-231 breast 101% | RXF 393 renal 132% | SF-268 CNS 95.3% | SF-295 CNS 95.5% | SF-539 CNS 101% | UACC-257 melanoma 102% | M14 melanoma 102% | HCT-15 colon 101% | HT29 colon 82.9% | SNB-75 CNS 85.2% | SNB-19 CNS 98.2% | U251 CNS 96.3% | PC-3 prostate 104% | SK-MEL-5 melanoma 96.9% | UACC-62 melanoma 99.4% | LOX IMVI melanoma 101% | SK-MEL-28 melanoma 98.9%

COc1cc(C2=NNC(c3ccc(N(C)C)cc3)C2)cc(OC)c1OC (stereo not given)
inactive: MALME-3M melanoma 83.7% | MDA-MB-231 breast 31.9% | SF-268 CNS 55.7% | SF-295 CNS 30.3% | UACC-257 melanoma 62.6% | M14 melanoma 21.7% | HCT-15 colon 30.9% | SNB-75 CNS 37.8% | U251 CNS 28.8% | PC-3 prostate 29.3% | UACC-62 melanoma 40.8% | LOX IMVI melanoma 49.4% | SK-MEL-28 melanoma 79.4%
active: DU-145 prostate 3.51% | K-562 leukemia -9.17% | RXF 393 renal -31.7% | SF-539 CNS -39.2% | HT29 colon 6.34% | SNB-19 CNS 8.5% | SK-MEL-5 melanoma -4.54%

CCCCCOC(=O)c1ccccc1O
inactive: DU-145 prostate 107% | K-562 leukemia 99.9% | MALME-3M melanoma 109% | MDA-MB-231 breast 110% | RXF 393 renal 123% | SF-268 CNS 105% | SF-295 CNS 98% | SF-539 CNS 99.7% | UACC-257 melanoma 94.3% | M14 melanoma 97.4% | HCT-15 colon 97.4% | HT29 colon 96.5% | SNB-75 CNS 83.1% | SNB-19 CNS 106% | U251 CNS 101% | PC-3 prostate 86.9% | SK-MEL-5 melanoma 103% | UACC-62 melanoma 97.9% | LOX IMVI melanoma 104% | SK-MEL-28 melanoma 110%

CCN1CCN(Cc2ccc(NC(=O)c3cccc(C#Cc4cccc5[nH]nc(N)c45)c3)cc2C(F)(F)F)CC1
active: DU-145 prostate -70% | K-562 leukemia -43.8% | MALME-3M melanoma -71.4% | MDA-MB-231 breast -85% | RXF 393 renal -92% | SF-268 CNS -41.5% | SF-295 CNS -88.4% | SF-539 CNS -98% | UACC-257 melanoma -75.7% | M14 melanoma -83.5% | HCT-15 colon -70.7% | HT29 colon -83% | SNB-75 CNS -60.8% | SNB-19 CNS -83.6% | U251 CNS -95.6% | PC-3 prostate -80.3% | SK-MEL-5 melanoma -97.2% | UACC-62 melanoma -77.1% | LOX IMVI melanoma -100% | SK-MEL-28 melanoma -82.9%

CC(C)(C)c1nn(-c2ccccc2)c2c1COCN2Cc1ccc(Cl)cc1
inactive: DU-145 prostate 103% | K-562 leukemia 47.5% | MALME-3M melanoma 90.2% | MDA-MB-231 breast 95.1% | RXF 393 renal 100% | SF-268 CNS 103% | SF-295 CNS 95.9% | SF-539 CNS 83.6% | UACC-257 melanoma 114% | M14 melanoma 91.8% | HCT-15 colon 96% | HT29 colon 65.7% | SNB-75 CNS 95.1% | SNB-19 CNS 92.4% | U251 CNS 90.3% | PC-3 prostate 63.6% | SK-MEL-5 melanoma 82.2% | UACC-62 melanoma 72.8% | LOX IMVI melanoma 85% | SK-MEL-28 melanoma 100%

Nc1c(C(=O)c2ccccc2)sc2nc(-c3cc4ccccc4o3)cc(-c3ccc(Cl)cc3)c12
inactive: DU-145 prostate 90.8% | K-562 leukemia 102% | MALME-3M melanoma 101% | MDA-MB-231 breast 85.5% | RXF 393 renal 113% | SF-268 CNS 94.8% | SF-295 CNS 129% | SF-539 CNS 105% | UACC-257 melanoma 104% | M14 melanoma 107% | HCT-15 colon 86.4% | HT29 colon 106% | SNB-75 CNS 92.3% | SNB-19 CNS 111% | U251 CNS 90% | PC-3 prostate 87.5% | SK-MEL-5 melanoma 97.8% | UACC-62 melanoma 102% | LOX IMVI melanoma 86.5% | SK-MEL-28 melanoma 120%
